According to PubChem BioAssay AID1631 (National Center for Advancing Translational Sciences (NCATS), 2009):
Out of some 260,000 compounds screened, about 890 (0.34%) were called active. Not shown: some 1% with an inconclusive outcome. Shown is part of a subset that was picked to be rich in actives. Values without a mark were called inactive. The call rests on the fitted dose curve; in most records, active means well fitted activation curve with a large enough effect; inconclusive means small, poorly fitted or top-dose-only effect; inactive means no such curve, though single readings can be large or run the other way.

Molecular target: Pyruvate kinase PKM (Homo sapiens) (UniProt P14618)
Sequence (P14618 whole entry, looked up, canonical isoform): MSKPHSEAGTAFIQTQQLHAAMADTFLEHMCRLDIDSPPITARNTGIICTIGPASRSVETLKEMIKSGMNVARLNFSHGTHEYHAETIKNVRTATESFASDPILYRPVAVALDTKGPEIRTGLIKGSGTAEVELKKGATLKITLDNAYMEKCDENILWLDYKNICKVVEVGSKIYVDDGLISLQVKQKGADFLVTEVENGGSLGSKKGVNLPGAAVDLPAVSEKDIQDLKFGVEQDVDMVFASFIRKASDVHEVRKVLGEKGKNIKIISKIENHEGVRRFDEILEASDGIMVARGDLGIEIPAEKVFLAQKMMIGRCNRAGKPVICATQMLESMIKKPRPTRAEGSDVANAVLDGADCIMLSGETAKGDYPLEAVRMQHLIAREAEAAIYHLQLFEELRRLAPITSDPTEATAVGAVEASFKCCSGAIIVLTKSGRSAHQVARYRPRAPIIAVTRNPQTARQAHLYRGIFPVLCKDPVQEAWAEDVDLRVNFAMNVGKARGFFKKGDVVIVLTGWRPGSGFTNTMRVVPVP
Experiment: qHTS Assay for Activators of Human Muscle isoform 2 Pyruvate Kinase; further: nearly all actives have a fitted effect of over 55% in size
Settings: purified PKM2, Kinase-Glo ATP luminescence; Potency: activation; series mostly up to 57.5 µM; activation: at the top concentration
Text: NIH Chemical Genomics Center [NCGC] Matthew G. Vander Heiden, M.D., Ph.D. [Harvard Medical School, 77 Avenue Louis Pasteur, Boston, MA 02115] MLPCN Grant: 1 R03 MH085679-01 NCGC Assay Overview: Human pyruvate kinase muscle 2 (hPK-M2) enzyme was supplied as a highly purified (>95% pure) preparation from Harvard Medical School and assayed for its ability to generate ATP from ADP using phosphoenolpyruvate (PEP) as a substrate. ATP generation was detected in a coupled reaction by luciferase-mediated luminescence, an ATP-dependent process. […] The enzyme was assayed at an intermediate level of activity to screen for both inhibitors and activators.
NCGC Assay Protocol Summary: Three uL of substrate mix (at r.t.) in assay buffer (50 mM Imidazole pH7.2, 50 mM KCl, 7 mM MgCl2, 0.01% Tween 20, 0.05% BSA) was dispensed into white solid bottom 1,536 well microtiter plates so that the final concentrations of substrates in the assay were 0.1 mM ADP and 0.5 mM PEP. 23 nL of compound were delivered by a pin tool and 1 uL of enzyme mix in assay buffer (4 degree Celsius) was added. Plates were incubated at room temperature for 1 hour. Two uL of detection mix (Kinase-Glo, Promega; at 4 degree Celsius protected from light) was added and luminescence read by a ViewLux (Perkin Elmer) at 5 second exposure/plate. Data were normalized to the uninhibited and AC100 inhibition (no enzyme). To monitor activation, the first column contained a titration of the activator, NCGC00031955-01 (16-point 1:2 dilutions in duplicate starting at 57 uM) and the first 16 rows of column 4 contained 57 uM of NCGC00031955-01.
On the % scale 0 is the no-effect control and ±100 the full control effect; potency means the concentration at half of the fitted maximal effect.

**Q.** Which “activation” value does the source give for `Clc1cccc(Cl)c1OCCOCCNCc1ccccc1` here?
**A.** The value was -2.65%.

**Q.** For `CN(C(=O)CC1C(=O)NCCN1Cc1ccc(F)cc1Cl)C1CCCCC1` (stereo unspecified), which “activation” value is on record?
**A.** Its value is 5.71%.

**Q.** With `CCn1c(SCc2cc(=O)n3ccsc3n2)nc2ccccc21` as the molecule, how does the “activation” value read?
**A.** Its value is -1.44%.

**Q.** For `O=C(NC(=S)NC1CCCCC1)c1ccc(Cl)cc1`, which “activation” value is on record?
**A.** Its value is 0.722%.

**Q.** For `COc1nnc(-c2ccc(C)c(S(=O)(=O)N(C)C)c2)c2ccccc12`, which “activation” value is on record?
**A.** Its value is -1.4%.

**Q.** How did the “activation” value turn out when `CCC(=O)Nc1nc(C)c(C(=O)Nc2cccc(Cl)c2)s1` was run?
**A.** Its value is 1.43%.

**Q.** How did the “activation” value turn out when `CC(=O)c1ccc2c(ccc3ccccc32)c1` was run?
**A.** The value was 0.0915%.

**Q.** `CCC(C)c1ccc(NC(=S)N2CCCC2)cc1` (stereo unspecified) was tested. Which “activation” value did it give?
**A.** Its value is -6.17%.

**Q.** How did the “activation” value turn out when `O=C(NCc1ccccn1)C1CCN(S(=O)(=O)c2ccc(Br)cc2)CC1` was run?
**A.** Its value is 3.51%.

**Q.** With `O=C(NCc1cccs1)C1CCN(S(=O)(=O)c2ccc3c(c2)OCCO3)CC1` as the molecule, how does the Potency read?
**A.** The Potency was 3.98 µM (active).

**Q.** How did the Potency turn out when `Cc1ccccc1CN1C[C@@H]2C[C@@H](c3cn(C)nc3-c3ccccc3)N3CCC[C@@]23C1=O` was run?
**A.** Its Potency is 5.62 µM (active).

**Q.** With `Cc1ccc(NC(=S)Nc2ccc(F)cc2)cc1` as the molecule, how does the “activation” value read?
**A.** Its value is 0.501%.

**Q.** `O=S(=O)(NC1CCCCC1N1CCN(c2ccccc2F)CC1)c1ccccc1` (stereo unspecified) was tested. Which “activation” value did it give?
**A.** The value was 5.02%.

**Q.** How did the “activation” value turn out when `Cc1ccc(S(=O)(=O)N2CCN(C)CC2)cc1` was run?
**A.** Its value is -0.548%.

**Q.** With `COc1ccc(-n2cc(-c3ccccc3)c3c(=S)nc[nH]c32)cc1` as the molecule, how does the activation read?
**A.** Its activation is -7.56% [at 0.46 µM, 0% is enzyme alone, no compound].

**Q.** How did the “activation” value turn out when `Cc1ccc(CN2CCN(Cc3cn(C)nc3-c3ccccc3)CC2CCO)o1` (stereo unspecified) was run?
**A.** Its value is 0.985%.

**Q.** Which “activation” value does the source give for `O=S(=O)(c1ccc2c(c1)OCCO2)N1CCc2ccccc21` here?
**A.** The value was 9.4%.

**Q.** With `O=C(/C=C/c1ccc([N+](=O)[O-])o1)NNC(=O)c1ccc(F)cc1` as the molecule, how does the “activation” value read?
**A.** Its value is -6.12%.

**Q.** How did the “activation” value turn out when `CC(=O)N1c2ccc(S(=O)(=O)N3CCCC(C(=O)Nc4cccc(F)c4)C3)cc2CC1C` (stereo unspecified) was run?
**A.** Its value is 1.41%.

**Q.** `O=C(Nc1ncc([N+](=O)[O-])s1)C1COc2ccccc2O1` (stereo unspecified) was tested. Which “activation” value did it give?
**A.** Its value is -15.3%.

**Q.** `O=C(NCc1ccc(Cl)cc1)c1cc2c(nc3sccn32)s1` was tested. Which “activation” value did it give?
**A.** Its value is 2.77%.

**Q.** For `CSc1nc2ccc(S(=O)(=O)N3CCc4ccccc43)cc2s1`, which Potency is on record?
**A.** Its Potency is 2.24 µM (active).

**Q.** Which Potency does the source give for `FC(F)(F)c1cccc(Nc2ncnc3ccccc23)c1` here?
**A.** Its Potency is “inactive”.

**Q.** How did the activation turn out when `O=C(CCCCCn1c(=S)[nH]c2ccsc2c1=O)NC1CCCCC1` was run?
**A.** The activation was 13.9% [at 0.46 µM, 0% is enzyme alone, no compound].

**Q.** Which “activation” value does the source give for `COc1ccc(-c2oc3ncnc(NCCCO)c3c2-c2ccc(OC)cc2)cc1` here?
**A.** Its value is 1.83%.

**Q.** How did the “activation” value turn out when `CCc1ccccc1OCC(=O)Nc1ccc2c(c1)OCCO2` was run?
**A.** Its value is 8.35%.

**Q.** How did the “activation” value turn out when `CC(=O)CCC(=O)c1ccc2ccccc2c1` was run?
**A.** The value was -3.25%.

**Q.** With `O=C(NCc1ccc(Cl)cc1)C1CCN(S(=O)(=O)c2cccs2)CC1` as the molecule, how does the “activation” value read?
**A.** The value was 19.6%.

**Q.** For `O=C(Nc1nnc(S(=O)(=O)N2CCCCCC2)s1)c1cccc(Br)c1`, which “activation” value is on record?
**A.** The value was -6.77%.

**Q.** With `Cc1ccc(NC(=O)CSc2cccc3cccnc23)c(C)c1` as the molecule, how does the “activation” value read?
**A.** Its value is -0.598%.

**Q.** How did the “activation” value turn out when `CC1(C(=O)NCCc2c[nH]c3ccccc23)C=CC2(CCCCC2)N1C(=O)c1ccccc1` (stereo unspecified) was run?
**A.** Its value is -0.336%.

**Q.** With `COc1ccc(Cl)cc1NC(=O)c1cccc(N2C(=O)C3CC=CCC3C2=O)c1` (stereo unspecified) as the molecule, how does the “activation” value read?
**A.** The value was 1.39%.

**Q.** For `COc1cc(/C=C/C(=O)N2CCc3ccccc3C2)cc(OC)c1OC`, which “activation” value is on record?
**A.** The value was 0%.

**Q.** With `Cc1ccc(C)c(S(=O)(=O)Nc2cccc(-n3cnnn3)c2)c1` as the molecule, how does the Potency read?
**A.** Its Potency is 14.1 µM (active).

**Q.** With `CCCOC1CCCN(C(=O)c2cc(COc3cncc(Cl)c3)on2)C1` (stereo unspecified) as the molecule, how does the “activation” value read?
**A.** The value was -0.188%.

**Q.** `CCSc1nsc(NC(=O)Nc2ccccc2OC)n1` was tested. Which “activation” value did it give?
**A.** The value was 0.348%.

**Q.** How did the “activation” value turn out when `Cc1ccccc1NC(=O)CSc1nc2ccc(Nc3nc(N4CCOCC4)nc(N4CCOCC4)n3)cc2s1` was run?
**A.** The value was 0.537%.

**Q.** Which “activation” value does the source give for `C=CCNC(=S)/N=c1/ccccn1Cc1ccccc1` here?
**A.** Its value is -5.18%.

**Q.** Which Potency does the source give for `O=C(NCc1ccccn1)c1c(O)c2c([nH]c1=O)CCCC2` here?
**A.** Its Potency is 3.16 µM (active).

**Q.** For `Brc1c(CSc2nncc3ccccc23)nc2ccccn12`, which Potency is on record?
**A.** Its Potency is 4.47 µM (active).

**Q.** How did the “activation” value turn out when `O=C(NCC1CCCO1)c1cc2c([nH]c3ccccc32)c(-c2ccc(F)cc2)n1` (stereo unspecified) was run?
**A.** The value was 1.73%.

**Q.** `O=C(c1ccc2c(c1)OCCO2)C1CCN(S(=O)(=O)c2cccc(F)c2)CC1` was tested. Which “activation” value did it give?
**A.** Its value is -1.6%.

**Q.** How did the “activation” value turn out when `Cc1ccccc1CN1C[C@@H]2C[C@@H](c3ccc4nsnc4c3)N3CCC[C@@]23C1=O` was run?
**A.** The value was 2.46%.

**Q.** `O=C(NCc1ccc2c(c1)OCO2)C1CCCN(S(=O)(=O)c2cccs2)C1` (stereo unspecified) was tested. Which “activation” value did it give?
**A.** Its value is -1.93%.

**Q.** `N=c1oc2ccccc2cc1C(=O)NCc1ccccc1` was tested. Which “activation” value did it give?
**A.** Its value is -2.59%.

**Q.** How did the “activation” value turn out when `CN(C(=O)CSc1nncc2ccccc12)C1CCCCC1` was run?
**A.** The value was -6.26%.

**Q.** With `O=C(Cc1ccc(Cl)cc1)NC(=S)Nc1ccccc1O` as the molecule, how does the “activation” value read?
**A.** The value was 0.277%.

**Q.** Which Potency does the source give for `Cc1ccccc1-c1nnn(CC(=O)c2ccc(S(=O)(=O)N3CCCC3)cc2)n1` here?
**A.** The Potency was 7.94 µM (active).

**Q.** How did the “activation” value turn out when `COc1ccc(NS(=O)(=O)c2ccc(N3CCN(CCO)CC3)c([N+](=O)[O-])c2)cc1` was run?
**A.** The value was -1.52%.

**Q.** With `O=C(Nc1ccc(S(=O)(=O)Nc2ccccn2)cc1)c1ccccc1` as the molecule, how does the “activation” value read?
**A.** The value was 3.96%.

**Q.** Which “activation” value does the source give for `COCCNc1cc(-c2ccccc2)nc2cc(-c3cccc(F)c3)nn12` here?
**A.** Its value is 3.4%.
